Compound activity as filed in PubChem.
USP17 block: human USP17-like deubiquitinase inhibition; purified USP17, Ub-rhodamine cleavage fluorescence, 3 h; inhibition, % at 50 µM; actives 6.5% (n = 47,000); AID 1645855; A8MUK1
OTUD3 inh: inhibitors of human OTUD3 deubiquitinase | AID 1645858 | Q5T2D3 | inhibition, % at 25 µM | purified OTUD3, Ub-rhodamine fluorescence, 2 h | actives 0.7% (n = 47,000)
Target sequence (Q5T2D3 whole entry, looked up): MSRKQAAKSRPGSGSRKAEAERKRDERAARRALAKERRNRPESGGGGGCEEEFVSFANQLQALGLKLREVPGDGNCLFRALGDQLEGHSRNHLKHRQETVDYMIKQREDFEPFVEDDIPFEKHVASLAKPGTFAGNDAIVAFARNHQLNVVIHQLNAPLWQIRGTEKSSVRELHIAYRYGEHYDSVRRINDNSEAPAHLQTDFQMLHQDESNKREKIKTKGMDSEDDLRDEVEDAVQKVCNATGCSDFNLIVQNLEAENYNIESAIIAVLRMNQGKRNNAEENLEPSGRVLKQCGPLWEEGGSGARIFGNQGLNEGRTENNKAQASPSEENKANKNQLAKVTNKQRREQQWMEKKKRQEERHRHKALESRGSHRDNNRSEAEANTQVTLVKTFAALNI
USP28 inh: blocks human USP28 ubiquitin-rhodamine cleavage; inhibition, % at 25 µM; actives 3% (n = 47,000); purified USP28, Ub-rhodamine cleavage fluorescence, 30 min; AID 1645857
USP30 block: human USP30 deubiquitinase inhibition | purified USP30, Ub-rhodamine cleavage fluorescence | inhibition, % at 25 µM | actives 5.3% (n = 47,000) | AID 1645860
An asterisk follows results filed as active. Most compounds without a hit are left out; they make up all but 11% or so of the library. Cut-off read from the data, not from the text of the source: active = inhibition above about 30%; inactive = the rest.

Results for O=C(CCc1c[nH]c2ccccc12)Nc1ccc(Br)cc1F ?
USP17 block: 14; OTUD3 inh: 17; USP28 inh: 42*; USP30 block: 17

What do the screens show for `O=C(CCCCn1c(=O)[nH]c2ccccc2c1=O)Nc1cccc(Cl)c1`?
USP17 block: 80*; OTUD3 inh: 18; USP28 inh: 8; USP30 block: 20

Results for Cn1c(=O)[nH]c(=O)c2c1nc(NCCCO)n2CC(=O)c1ccccc1 ?
USP17 block: 13; OTUD3 inh: 7; USP28 inh: 10; USP30 block: 40*

Results for CCN1CCN(C(=O)c2cc(-c3ccccc3)cn2C)CC1 ?
USP17 block: -2; OTUD3 inh: 7; USP28 inh: -3; USP30 block: 7

Results for CC(=O)N1CCC2(C1)c1ccccc1S(=O)(=O)N2CC1CC1 (configuration not stated) ?
USP17 block: -3; OTUD3 inh: -4; USP28 inh: -11; USP30 block: -1

How did O=C(Nc1ccccc1Cl)c1cc(-c2ccncc2)n[nH]1 do in these assays?
USP17 block: 74*; OTUD3 inh: 13; USP28 inh: 79*; USP30 block: 92*

What do the screens show for `O=c1c2ccccc2oc2nc(-c3cccs3)n(-c3ccccc3)c(=O)c12`?
USP17 block: 57*; OTUD3 inh: -3; USP28 inh: 9; USP30 block: 33*

How did Cc1ccc2c(c1)C(c1ccc(F)cc1)N(C(=O)COc1ccc3ccccc3c1)CC(=O)N2 (configuration not stated) do in these assays?
USP17 block: -10; OTUD3 inh: -6; USP28 inh: -11; USP30 block: -21

How did CC(Nc1ncnc2c1sc1nc(N3CCOCC3)c3c(c12)CCC3)c1ccccc1 (configuration not stated) do in these assays?
USP17 block: 51*; OTUD3 inh: -5; USP28 inh: -1; USP30 block: -9

Results for COc1cc2ncn(CC(=O)N[C@@H](Cc3ccccc3)C(=O)O)c(=O)c2cc1OC ?
USP17 block: -9; OTUD3 inh: 0; USP28 inh: -5; USP30 block: 0

Results for CCc1nc(Nc2ccc3c(c2)SC2=NCCN23)c2oc3ccccc3c2n1 ?
USP17 block: 61*; OTUD3 inh: 27; USP28 inh: 63*; USP30 block: 41*

What do the screens show for `COC1C(CO)O[C@@H](O[C@H](C[C@@]2(C)[C@H](C)CCC(=O)[C@@H]2C)/C(C)=C/Cc2c(O)c(Cl)c(C)c(C=O)c2O)C(O)C1O` (some centres not stated)?
USP17 block: 11; OTUD3 inh: 3; USP28 inh: 4; USP30 block: 27

What do the screens show for `Cc1cc(=O)n2[nH]c(CNc3cccc(Cl)c3)nc2n1`?
USP17 block: -14; OTUD3 inh: 5; USP28 inh: 0; USP30 block: -19

Results for Cc1ccc(NC(=O)CNc2nc(Nc3ccccc3)nc(Nc3ccccc3)n2)cc1 ?
USP17 block: 7; OTUD3 inh: -5; USP28 inh: -11; USP30 block: 1

How did O=C(CSc1nc2ccccc2[nH]1)N1CCN(S(=O)(=O)/C=C/c2ccccc2)CC1 do in these assays?
USP17 block: 36*; OTUD3 inh: 13; USP28 inh: 13; USP30 block: 31*

What do the screens show for `O=C1NCC2(C/C=C/CCOc3ccccc31)CCN(C(=O)c1ccnc(N3CCCC3)c1)CC2`?
USP17 block: 95*; OTUD3 inh: 42*; USP28 inh: 72*; USP30 block: 88*

What do the screens show for `O=C(CSc1nnc2ccc(-c3ccc4c(c3)OCO4)nn12)NCC1CCCO1` (configuration not stated)?
OTUD3 inh: 23; USP28 inh: 10; USP30 block: 42*

What do the screens show for `COc1ccc(CC(=O)NC2CCN(c3ccc(C)cc3)C2=O)cc1` (configuration not stated)?
USP17 block: 38*; OTUD3 inh: 14; USP28 inh: 16; USP30 block: 17

How did CCOc1ccc(NC(=O)C2C3C=CC4(O3)C2C(=O)N(C2CCCCCC2)C4C(=O)NC2CCCCC2)cc1 (configuration not stated) do in these assays?
USP17 block: -11; OTUD3 inh: -13; USP28 inh: -1; USP30 block: 1

Results for COc1ccccc1C(=O)N1CC(C(=O)NC2CCCCC2)C2(CCOCC2)C1 (configuration not stated) ?
USP17 block: -9; OTUD3 inh: -6; USP28 inh: -5; USP30 block: 5

Results for CC(O)(CNC(=O)C1(c2ccccc2)CCOCC1)c1ccc2c(c1)OCO2 (configuration not stated) ?
USP17 block: -16; OTUD3 inh: -8; USP28 inh: -9; USP30 block: -2

How did COc1ccc(CCNC(=O)c2noc3c2CCc2sccc2-3)cc1OC do in these assays?
USP17 block: 52*; OTUD3 inh: -7; USP28 inh: 76*; USP30 block: -1

What do the screens show for `N#Cc1ccc(Cl)cc1NC(=O)COc1cccnc1[N+](=O)[O-]`?
USP17 block: 50*; OTUD3 inh: 0; USP28 inh: 2; USP30 block: 31*

What do the screens show for `CCc1cc(=O)n(CC(=O)Nc2cc(C)ccc2OC)c(N2CCOCC2)n1`?
USP17 block: 36*; OTUD3 inh: 37*; USP28 inh: 27; USP30 block: 59*

Results for Cc1ccc(CNc2nc3c(-c4ccc(C)cc4)nnn3c3ccccc23)cc1 ?
USP17 block: 5; OTUD3 inh: -1; USP28 inh: -4; USP30 block: 0

What do the screens show for `Cc1ccc(OCC(=O)Nc2cc(NC(=O)c3ccco3)ccc2C)cc1C`?
USP17 block: 60*; OTUD3 inh: -2; USP28 inh: 45*; USP30 block: 66*

What do the screens show for `CCCc1cc(=O)n2[nH]c(-c3ccc(C)cc3)cc2n1`?
USP17 block: 43*; OTUD3 inh: -2; USP28 inh: -10; USP30 block: -7

How did Cc1cccc(O)c1C(=O)OC(C)c1cccc2nc3c(C(=O)O)cc4c(c3nc12)C(C)c1cccc2c1N4c1cccc(C(=O)O)c1N2 (configuration not stated) do in these assays?
USP17 block: 100*; OTUD3 inh: 101*; USP28 inh: 100*; USP30 block: 101*

How did CC(C)c1ccc(C(C)NC(=O)c2cccc(N(C)C)c2)cc1 (configuration not stated) do in these assays?
USP17 block: 39*; OTUD3 inh: -2; USP28 inh: -6; USP30 block: -5

What do the screens show for `COc1ccc(OC)c(CNCCCN2CCOCC2)c1`?
USP17 block: -26; OTUD3 inh: -5; USP28 inh: -5; USP30 block: 4

Results for COc1ccc(CN(C(=O)COc2ccccc2C)c2ccccc2C(=O)O)cc1 ?
USP17 block: 22; OTUD3 inh: 8; USP28 inh: 14; USP30 block: 12

How did CN1CC[C@@H]2[C@H]1C(=O)NC[C@H](CCC(=O)N1CCN(c3ccccn3)CC1)N2C do in these assays?
USP17 block: -70; OTUD3 inh: 2; USP28 inh: 44*; USP30 block: 26

What do the screens show for `Cc1c(CC(=O)Nc2nn[nH]n2)c(=O)oc2cc3c(cc12)CCC1(CCCCC1)O3`?
USP17 block: 0; OTUD3 inh: 6; USP28 inh: 21; USP30 block: 58*
